Here are results for 38 molecules from PubChem BioAssay (Tox21).

A short description of the experiment: p53 small molecule agonists, cell-based qHTS assay: qHTS cell viability counter screen (AID 1963581). Further: nearly all actives have a fitted effect of over 45% in size. The gist of the method: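 Multiplexed with the reporter read, a CellTiter-Glo step (30 min, room temperature) gauges ATP-based viability of HCT-116 p53RE-bla cells after 16 h compound incubation at 37 C.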
(In general: In qHTS, concentration-response curves come from the screen itself.)

Results filed as inconclusive are left out. Entries that show only a call come without a potency. A number with no mark means an inactive call. The source made the active and inactive calls. The call rests on the fitted dose curve.

With `O=c1c(O)c(O)c1=O`, the Potency entry is “inactive”.
The same measure, in the same setting: the result for `COCCC(=O)OC` reads “inactive”; that for `CCCCCCC(CO)CCCC` (stereo not drawn), “inactive”.
For the molecule `CC(C)C1OCCN1CCOC(=O)NCCCCCCNC(=O)OCCN1CCOC1C(C)C` (stereo not drawn), the Potency result is “inactive”.
Same read-out and setting: for `O=S1OCCO1` the value was “inactive”; for `CC1(C)CCC(C)(C)c2cc(NC(=O)c3ccc(C(=O)O)cc3)ccc21`, “inactive”.
As to `c1ccc(COCc2ccccc2)cc1`, the Potency result was “inactive”.
Same read-out and setting: for `CC/C=C\CCOC(C)=O` the value was “inactive”; for `CN1C[C@H](C(=O)N[C@]2(C)O[C@@]3(O)[C@@H]4CCCN4C(=O)[C@H](Cc4ccccc4)N3C2=O)C[C@@H]2c3cccc4[nH]cc(c34)C[C@H]21`, “inactive”; for `CNC(=O)c1cnn(-c2nc(N)c3ncn([C@@H]4O[C@H](CO)[C@@H](O)[C@H]4O)c3n2)c1`, “inactive”.
On the same count and under the same terms, for `COc1cc(OC)cc(OC)c1` the value was “inactive”; for `O=C(O)c1cn(C2CC2)c2cc(Cl)c(F)cc2c1=O`, “inactive”.
Take `CCCCCCCCCCCCS(=O)(=O)Cl`: the activity change, negative = cytotoxicity was -1.69% [at 13.5 µM].
With `C=C(C)CCO`, the Potency entry was “inactive”.
Same read-out and setting: for `CCCCCCCC(=O)OCC` the value was “inactive”; for `CCC1(CO)COCOC1`, “inactive”.
Regarding `NC(Cc1ccc(Cl)cc1)C(=O)O` (stereo not drawn), the activity change, negative = cytotoxicity is 8.87% [at 0.249 µM].
For the molecule `CCN(CC)C(C)=O`, the Potency entry is “inactive”.
Still for that read-out and setting: the result for `O=C(O)c1ccccc1Cl` reads “inactive”.
On the same count and under the same terms, for `CCCCCCCCOC(C)=O` the value was “inactive”.
Turning to `CCOC(=O)/C=C/C(=O)OCC`, the Potency result is “inactive”.
Still for that read-out and setting: the result for `CCOc1nc(F)cc2nc(S(=O)(=O)Nc3c(Cl)cccc3C(=O)OC)nn12` reads “inactive”; that for `CCCCCCC(O)CCOC(C)=O` (stereo not drawn), “inactive”; that for `C=CC(=O)OCC[N+](C)(C)C`, “inactive”.
On to `CCCCNc1ccc(NCCCC)c2c1C(=O)c1ccccc1C2=O`, for which the activity change, negative = cytotoxicity was -1.83% [at 13.5 µM].
Turning to `CC(C(=O)O)c1ccc2c(c1)CC(=O)c1ccccc1S2` (stereo not drawn), the Potency entry is “inactive”.
For the molecule `OCCN(CCO)c1ccccc1`, the Potency entry was “inactive”.
In the case of `C1=CCCC1`, the Potency result was “inactive”.
With `CC(=O)OC(C)(C)C`, the Potency entry was “inactive”.
On the same count and under the same terms, the result for `CC(C)CCCC(C)(C)O` reads “inactive”; that for `C=CCc1ccccc1OCC(O)CNC(C)C` (stereo not drawn), “inactive”; that for `CCCC(=O)C(=O)O`, “inactive”.
As for `NS(=O)(=O)c1cc2c(cc1Cl)CN(C1CCCCC1)C2=O`, the Potency entry was “inactive”.
With `Clc1ccnc(Cl)n1`, the Potency result is “inactive”.
Same read-out and setting: for `C/C=C/C=C/COC(=O)C(C)C` the value was “inactive”; for `COc1ccccc1NC(=O)c1cc2ccccc2cc1O`, “inactive”.
Consider `C=CC(=C)CC/C=C(\C)CCC=C(C)C`, for which the activity change, negative = cytotoxicity is 2.84% [at 13.5 µM].
As for `CCOC(=O)c1ncn2c1CN(C)C(=O)c1cc(F)ccc1-2`, the Potency result was “inactive”.
